According to article PMC7862700, “An all-to-all approach to the identification of sequence-specific readers for epigenetic DNA modifications on cytosine”:

How the values were obtained:
Test in all cases: DAPPL (digital affinity profiling via proximity ligation, sequencing); 10 mM Tris-HCl pH 7.5, 50 mM NaCl, 1 mM DTT, 4% glycerol, room temperature, 30 min; GST-TFs on glutathione beads, 16-mer random dsDNA library, 0.1% formaldehyde crosslink after washing; high values mean tight binding
Settings in all cases: protein: recombinant; tags: N-terminal GST; dsDNA, one strand shown
[1] = molecular target: T1, ERF (Homo sapiens, UniProt P50548 1-548)
T1 sequence: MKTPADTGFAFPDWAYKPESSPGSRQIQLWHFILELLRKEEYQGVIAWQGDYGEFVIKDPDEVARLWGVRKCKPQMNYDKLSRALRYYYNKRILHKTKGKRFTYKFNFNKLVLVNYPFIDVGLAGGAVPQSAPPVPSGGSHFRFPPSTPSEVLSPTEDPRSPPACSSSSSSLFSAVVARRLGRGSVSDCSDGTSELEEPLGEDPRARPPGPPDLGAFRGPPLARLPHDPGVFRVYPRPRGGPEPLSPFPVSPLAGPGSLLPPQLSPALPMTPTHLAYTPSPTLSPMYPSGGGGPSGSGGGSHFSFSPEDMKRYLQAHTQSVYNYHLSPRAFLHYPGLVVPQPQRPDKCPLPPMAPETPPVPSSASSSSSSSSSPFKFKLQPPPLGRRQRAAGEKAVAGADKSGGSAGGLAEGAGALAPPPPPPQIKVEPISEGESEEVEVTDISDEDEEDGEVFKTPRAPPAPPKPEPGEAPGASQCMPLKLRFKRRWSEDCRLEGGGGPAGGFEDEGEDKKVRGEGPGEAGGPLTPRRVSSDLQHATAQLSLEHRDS
Summary of the method: (§1)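 After expression in yeast as GST fusions, human transcription factors were bound to glutathione beads, DNA-barcoded and mixed with a tag-only sample. The pools were incubated with 200 nmole of a 16-mer random double-stranded DNA library in Tris/NaCl/DTT/glycerol buffer (30 min, room temperature), washed and crosslinked with 0.1% formaldehyde. Proximity ligation with BsaI/T4 ligase ran for 1 h at 37 °C, before PCR amplification and sequencing on an Illumina NextSeq500. Binding signal is a hexamer's read frequency for a factor divided by its frequency for the tag-only sample.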

[2] = molecular target: T2, ETV3L (Homo sapiens, UniProt Q6ZN32 1-361)
T2 sequence: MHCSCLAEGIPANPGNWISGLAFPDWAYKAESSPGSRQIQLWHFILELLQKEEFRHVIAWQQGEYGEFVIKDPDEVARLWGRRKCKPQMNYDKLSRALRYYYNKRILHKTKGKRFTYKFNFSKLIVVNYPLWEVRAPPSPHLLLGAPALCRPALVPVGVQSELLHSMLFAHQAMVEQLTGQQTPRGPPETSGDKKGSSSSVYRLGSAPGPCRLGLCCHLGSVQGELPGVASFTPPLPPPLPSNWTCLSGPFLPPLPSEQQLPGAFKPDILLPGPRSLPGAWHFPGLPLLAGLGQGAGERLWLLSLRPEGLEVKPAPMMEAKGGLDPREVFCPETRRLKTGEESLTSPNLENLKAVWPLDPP
Summary of the method: as §1

[3] = molecular target: T3, ETS2 (Homo sapiens, UniProt P15036 1-469)
T3 sequence: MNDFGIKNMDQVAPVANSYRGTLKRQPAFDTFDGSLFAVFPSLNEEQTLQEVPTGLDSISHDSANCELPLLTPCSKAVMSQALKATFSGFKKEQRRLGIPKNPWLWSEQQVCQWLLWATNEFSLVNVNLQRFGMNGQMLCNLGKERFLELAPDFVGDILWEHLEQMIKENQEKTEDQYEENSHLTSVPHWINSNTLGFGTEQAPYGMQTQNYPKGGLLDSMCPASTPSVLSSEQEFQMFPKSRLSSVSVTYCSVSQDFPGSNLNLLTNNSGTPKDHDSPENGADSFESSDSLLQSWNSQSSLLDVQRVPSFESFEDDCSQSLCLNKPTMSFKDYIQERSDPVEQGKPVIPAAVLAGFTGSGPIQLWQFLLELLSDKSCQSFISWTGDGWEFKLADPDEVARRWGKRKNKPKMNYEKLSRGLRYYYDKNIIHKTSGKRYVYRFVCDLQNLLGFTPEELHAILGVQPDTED
Summary of the method: as §1

[4] = molecular target: T4, SPDEF (Homo sapiens, UniProt O95238 1-335)
T4 sequence: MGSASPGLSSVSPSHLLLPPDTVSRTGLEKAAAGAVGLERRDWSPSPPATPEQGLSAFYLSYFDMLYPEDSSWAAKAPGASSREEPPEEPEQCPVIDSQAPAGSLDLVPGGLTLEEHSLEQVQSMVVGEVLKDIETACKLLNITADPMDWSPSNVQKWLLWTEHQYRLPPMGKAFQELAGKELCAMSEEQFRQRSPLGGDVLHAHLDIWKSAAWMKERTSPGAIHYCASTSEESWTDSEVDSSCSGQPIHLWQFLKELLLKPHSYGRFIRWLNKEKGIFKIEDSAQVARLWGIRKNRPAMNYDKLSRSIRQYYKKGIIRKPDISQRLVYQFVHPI
Summary of the method: as §1

[5] = molecular target: T5, ETV7 (Homo sapiens, UniProt Q9Y603 1-341)
T5 sequence: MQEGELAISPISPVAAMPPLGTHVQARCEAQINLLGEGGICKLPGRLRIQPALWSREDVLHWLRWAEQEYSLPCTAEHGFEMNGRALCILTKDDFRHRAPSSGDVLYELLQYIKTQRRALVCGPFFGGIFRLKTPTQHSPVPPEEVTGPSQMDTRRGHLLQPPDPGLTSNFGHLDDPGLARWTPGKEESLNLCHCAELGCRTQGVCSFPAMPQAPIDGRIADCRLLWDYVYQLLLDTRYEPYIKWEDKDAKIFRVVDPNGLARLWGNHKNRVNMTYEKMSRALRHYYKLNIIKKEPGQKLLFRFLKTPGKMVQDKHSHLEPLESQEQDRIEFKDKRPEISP
Summary of the method: as §1

[6] = molecular target: T6, ELF5 (Homo sapiens, UniProt Q9UKW6-2 1-255)
T6 sequence: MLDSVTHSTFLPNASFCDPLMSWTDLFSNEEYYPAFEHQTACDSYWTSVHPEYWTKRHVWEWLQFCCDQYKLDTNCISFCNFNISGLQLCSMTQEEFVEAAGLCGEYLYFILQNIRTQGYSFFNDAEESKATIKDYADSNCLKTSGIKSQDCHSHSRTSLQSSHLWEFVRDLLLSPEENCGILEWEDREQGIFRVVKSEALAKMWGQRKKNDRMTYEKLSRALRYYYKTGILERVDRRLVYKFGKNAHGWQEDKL
Summary of the method: as §1

[7] = molecular target: T7, ETV3 (Homo sapiens, UniProt P41162-2 1-143)
T7 sequence: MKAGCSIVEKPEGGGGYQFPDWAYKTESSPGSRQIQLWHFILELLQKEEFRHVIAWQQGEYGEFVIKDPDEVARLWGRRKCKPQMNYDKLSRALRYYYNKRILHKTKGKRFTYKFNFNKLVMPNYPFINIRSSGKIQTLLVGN
Summary of the method: as §1

[8] = molecular target: ETV6 (Homo sapiens, UniProt P41212 1-452)
Summary of the method: as §1

Sequence of ETV6 (P41212 whole entry): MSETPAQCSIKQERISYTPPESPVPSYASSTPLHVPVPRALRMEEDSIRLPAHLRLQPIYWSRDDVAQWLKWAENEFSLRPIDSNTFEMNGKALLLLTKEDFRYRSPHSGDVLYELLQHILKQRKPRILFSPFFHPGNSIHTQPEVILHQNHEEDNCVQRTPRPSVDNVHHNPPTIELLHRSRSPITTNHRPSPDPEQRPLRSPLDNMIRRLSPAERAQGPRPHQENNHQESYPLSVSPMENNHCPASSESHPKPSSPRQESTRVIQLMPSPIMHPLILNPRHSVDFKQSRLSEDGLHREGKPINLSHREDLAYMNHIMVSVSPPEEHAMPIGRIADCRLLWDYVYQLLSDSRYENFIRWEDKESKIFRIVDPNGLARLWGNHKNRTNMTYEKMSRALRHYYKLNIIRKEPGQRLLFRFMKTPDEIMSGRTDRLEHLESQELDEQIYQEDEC

Sequence	binding signal [1]	binding signal [2]	binding signal [3]	binding signal [4]	binding signal [5]	binding signal [6]	binding signal [7]	binding signal [8]
ACGTCC	1.49 fold enrichment (6-mer frequency, TF over GST control)	1.59 fold enrichment (6-mer frequency, TF over GST control)	1.64 fold enrichment (6-mer frequency, TF over GST control)	2.11 fold enrichment (6-mer frequency, TF over GST control)	1.61 fold enrichment (6-mer frequency, TF over GST control)	1.77 fold enrichment (6-mer frequency, TF over GST control)	1.61 fold enrichment (6-mer frequency, TF over GST control)	1.74 fold enrichment (6-mer frequency, TF over GST control)
TCTCTG	1.49 fold enrichment (6-mer frequency, TF over GST control)	1.49 fold enrichment (6-mer frequency, TF over GST control)	1.61 fold enrichment (6-mer frequency, TF over GST control)	1.5 fold enrichment (6-mer frequency, TF over GST control)	1.29 fold enrichment (6-mer frequency, TF over GST control)	1.42 fold enrichment (6-mer frequency, TF over GST control)	1.48 fold enrichment (6-mer frequency, TF over GST control)	1.52 fold enrichment (6-mer frequency, TF over GST control)
TATAGT	1.16 fold enrichment (6-mer frequency, TF over GST control)	1.06 fold enrichment (6-mer frequency, TF over GST control)	1.02 fold enrichment (6-mer frequency, TF over GST control)	1.02 fold enrichment (6-mer frequency, TF over GST control)	1.2 fold enrichment (6-mer frequency, TF over GST control)	1.04 fold enrichment (6-mer frequency, TF over GST control)	1.06 fold enrichment (6-mer frequency, TF over GST control)	1.09 fold enrichment (6-mer frequency, TF over GST control)
CTAACC	1.17 fold enrichment (6-mer frequency, TF over GST control)	1.2 fold enrichment (6-mer frequency, TF over GST control)	1.15 fold enrichment (6-mer frequency, TF over GST control)	1.09 fold enrichment (6-mer frequency, TF over GST control)	1.04 fold enrichment (6-mer frequency, TF over GST control)	1.14 fold enrichment (6-mer frequency, TF over GST control)	1.16 fold enrichment (6-mer frequency, TF over GST control)	
TTACAG	1.32 fold enrichment (6-mer frequency, TF over GST control)	1.22 fold enrichment (6-mer frequency, TF over GST control)	1.21 fold enrichment (6-mer frequency, TF over GST control)	1.18 fold enrichment (6-mer frequency, TF over GST control)	1.22 fold enrichment (6-mer frequency, TF over GST control)	1.16 fold enrichment (6-mer frequency, TF over GST control)	1.16 fold enrichment (6-mer frequency, TF over GST control)	1.19 fold enrichment (6-mer frequency, TF over GST control)
CTGCAA	1.28 fold enrichment (6-mer frequency, TF over GST control)	1.35 fold enrichment (6-mer frequency, TF over GST control)	1.31 fold enrichment (6-mer frequency, TF over GST control)	1.11 fold enrichment (6-mer frequency, TF over GST control)	1.16 fold enrichment (6-mer frequency, TF over GST control)	1.17 fold enrichment (6-mer frequency, TF over GST control)	1.26 fold enrichment (6-mer frequency, TF over GST control)	1.33 fold enrichment (6-mer frequency, TF over GST control)
GGTCTT	1.22 fold enrichment (6-mer frequency, TF over GST control)	1.07 fold enrichment (6-mer frequency, TF over GST control)	1.23 fold enrichment (6-mer frequency, TF over GST control)	1.12 fold enrichment (6-mer frequency, TF over GST control)	1.19 fold enrichment (6-mer frequency, TF over GST control)	1.2 fold enrichment (6-mer frequency, TF over GST control)	1.16 fold enrichment (6-mer frequency, TF over GST control)	
TAGCTA	1.23 fold enrichment (6-mer frequency, TF over GST control)	1.24 fold enrichment (6-mer frequency, TF over GST control)	1.28 fold enrichment (6-mer frequency, TF over GST control)	1.08 fold enrichment (6-mer frequency, TF over GST control)	1.31 fold enrichment (6-mer frequency, TF over GST control)	1.16 fold enrichment (6-mer frequency, TF over GST control)	1.18 fold enrichment (6-mer frequency, TF over GST control)	1.28 fold enrichment (6-mer frequency, TF over GST control)
